{
  "source": "PubChem BioAssay AID1347076",
  "about": "(National Center for Advancing Translational Sciences (NCATS), 2019)",
  "note": "The campaign covered roughly 400,000 compounds. About 13,000 (3.2%) were called active. Not shown: some 18% with an inconclusive outcome. The call rests on the fitted dose curve; in most records, active means well fitted cell-killing curve with a large enough effect; inconclusive means small, poorly fitted or top-dose-only effect, or effect the other way; inactive means flat fitted curve, though single readings scatter. The full list was thinned out, with actives kept by preference. On the % scale 0 is the no-effect control and ±100 the full control effect; potency means the concentration at half of the fitted maximal effect.",
  "data": [
    {"assay": "qHTS assay for MDR1-selective chemotherapeutics: Primary screen using the drug-selected MDR subline cells KB-V1; further: nearly all actives have a fitted effect of over 60% in size", "details": "KB-V1 MDR cells viability, CellTiter-Glo, 72 h; series mostly up to 46.1 µM; activity change, negative = cytotoxicity: at the top concentration", "description": "A prime difficulty in effectively treating cancer is the development of cellular resistance to multiple structurally unrelated anticancer drugs, a phenomenon known as multidrug resistance (MDR). […] Numerous strategies to overcome P-gp-mediated MDR have been explored, including the design of drugs that evade recognition and efflux, and development of inhibitors to block efflux and restore drug accumulation. […] An alternative approach is to exploit resistance by identifying drugs that target MDR cells over the non-resistant parental cells from which they were selected. […] The development of MDR1-selective agents represents a new strategy for resolving multidrug resistance, as it remains a long-standing clinical challenge for cancer chemotherapy.\nOur goal is to identify compounds that selectively kill P-gp-expressing MDR cells. We will identify MDR1-selective compounds by comparing toxicity of compounds in the screening library against parental, drug-naive (KB-3-1) adenocarcinoma cells as well as their drug-selected MDR sub-line (KB-V1). The differential toxicity of compounds against these two cell lines will be used to identify MDR1-selective compounds, whose cytotoxicity is potentiated, rather than diminished, by P-gp expression. This assay will be utilized to conduct a quantitative high-throughput screen (qHTS) in collaboration with the NIH Chemical Genomics Center to identify selective agents, and probe hits arising from the screen will be validated using secondary assays and characterized through a well-established follow-up research program. This screen was run against the entire NCGC library collection of about 400,000 compounds.\nNIH Molecular Libraries Probe Production Network [MLPCN]\nNIH Chemical Genomics Center [NCGC]\nPI: Michael Gottesman, National Cancer Institute, NIH\nBriefly, 5 microL of media containing either KB-V1 cells (columns 1-2, 4-48) are dispensed into Greiner white, treated solid-bottom 1536-well assay plates (media-only control is added to column 3). Compounds are then transferred via Kalypsys pin tool equipped with 1536-pin array (10 nL slotted pins, V&P Scientific, San Diego, CA). Following addition of compound, the plates are incubated at 37 degrees C for 72 hours. CellTiter-Glo (2.5 µL/well) is then added, and the plates are read in a ViewLux reader (Perkin-Elmer, clear luminescence filter, 1 second exposure, 1x binning) following a 10 minute incubation. All cells are dispensed in DMEM phenol-red free media containing 10% FBS.\nLibrary plates were screened starting from the lowest and proceeding to the highest concentration. Vehicle-only plates, with DMSO being pin-transferred to columns 5-48, will be inserted uniformly at the beginning and the end of each library in order to monitor and record any shifts in the background, which can be affected by reagent dispensers or loss in enzyme activity over time. Screening data will be corrected, normalized, and concentration-effect relationships will be derived by using publicly-available NCGC, NCATS curve fitting algorithms (http://ncgc.nih.gov/pub/openhts).", "values": [
      {"smiles": "COc1ccc(-c2nc(CN3CCC(C(=O)NCc4ccccc4)CC3)c(C)o2)cc1OC", "activity change, negative = cytotoxicity": "31.3% (inactive)"},
      {"smiles": "CCc1nc2c(OCCOc3ccccc3)cccn2c1N(C)C(=O)c1ccc(OC)cc1", "activity change, negative = cytotoxicity": "-18.3% (inactive)"},
      {"smiles": "Cc1ccc(F)cc1NC(=O)N1CCCN(c2ccc(C(F)(F)F)cn2)CC1", "Potency": "20.6 µM (active)"},
      {"smiles": "CCOc1ccccc1N(CC)C(=O)c1cc2ccc3cccnc3c2[nH]1", "activity change, negative = cytotoxicity": "-16.2% (inactive)"},
      {"smiles": "Cc1ccc(NC(=O)CNCc2ccccn2)cc1S(=O)(=O)N(C)C", "activity change, negative = cytotoxicity": "-13.5% (inactive)"},
      {"smiles": "CC(O)(c1cccc(F)c1)c1nc(-c2ccc3c(c2)OCO3)cs1", "note": "(stereo not drawn)", "activity change, negative = cytotoxicity": "3.39% (inactive)"},
      {"smiles": "Cc1cc(C)c2c(=O)n3c(nc2c1)C(CC(C)C)NC(=O)c1cc2ccccc2cc1-3", "note": "(stereo not drawn)", "activity change, negative = cytotoxicity": "-6.74% (inactive)"},
      {"smiles": "Cc1ccc2nc(NC(=O)C3CCN(S(=O)(=O)c4ccc5c(c4)oc(=O)n5C)CC3)sc2c1", "activity change, negative = cytotoxicity": "-18.1% (inactive)"},
      {"smiles": "CCCn1c(N)c(C(=O)CSc2nnc(Cc3cccs3)n2C2CC2)c(=O)[nH]c1=O", "activity change, negative = cytotoxicity": "3.91% (inactive)"},
      {"smiles": "CCOC(=O)C1=C(C)Nc2nc3ccccc3n2C1c1cccs1", "note": "(stereo not drawn)", "Potency": "3.26 µM (active)"},
      {"smiles": "CCOc1ccccc1NC(=O)C1CCCN(C(=O)Nc2ccccc2)C1", "note": "(stereo not drawn)", "activity change, negative = cytotoxicity": "-19.8% (inactive)"},
      {"smiles": "O=C(COC(=O)/C=C/c1ccc(Cl)cc1)NC1CCS(=O)(=O)C1", "note": "(stereo not drawn)", "activity change, negative = cytotoxicity": "16.4% (inactive)"},
      {"smiles": "COc1ccc(/C=C(\\C#N)c2c[nH]c3ccccc23)cc1", "Potency": "1.3 µM (active)"},
      {"smiles": "CC(=O)Nc1cccc(-c2cc3nc(NCc4cccnc4)n(C)c(=O)c3s2)c1", "activity change, negative = cytotoxicity": "2.7% (inactive)"},
      {"smiles": "Cc1ccc(C(=O)N/C(=C\\c2cn(C)c3ccccc23)C(=O)N2CCN(C)CC2)cc1", "activity change, negative = cytotoxicity": "7.97% (inactive)"},
      {"smiles": "COc1ccc(C(=O)Cc2cnn(-c3ccccc3)c2)c(O)c1", "activity change, negative = cytotoxicity": "6.65% (inactive)"},
      {"smiles": "CC(=O)Nc1cncc(-c2ccccc2CO)n1", "activity change, negative = cytotoxicity": "5.41% (inactive)"},
      {"smiles": "Cc1ccccc1NC(=O)c1cc(S(=O)(=O)Nc2cccc(C(=O)O)c2)ccc1Cl", "activity change, negative = cytotoxicity": "28% (inactive)"},
      {"smiles": "COc1ccc(CC(=O)Nc2c3c(nn2-c2cccc(Cl)c2)CS(=O)C3)cc1", "note": "(stereo not drawn)", "activity change, negative = cytotoxicity": "-4.66% (inactive)"},
      {"smiles": "CC1CCN(c2ccc([N+](=O)[O-])cc2C(N)=O)CC1", "activity change, negative = cytotoxicity": "-27.9% (inactive)"},
      {"smiles": "COc1cccc(CNS(=O)(=O)c2ccc3c(c2)CC(C)N3C(C)=O)c1", "note": "(stereo not drawn)", "activity change, negative = cytotoxicity": "-12.7% (inactive)"},
      {"smiles": "COc1ccc(CCCc2nnc(SCc3nc4ccccc4c(=O)[nH]3)n2C)cc1", "activity change, negative = cytotoxicity": "-19.7% (inactive)"},
      {"smiles": "CN(c1ccccc1)S(=O)(=O)c1cccc(NC(=O)Cc2ccc(Cl)cc2)c1", "Potency": "5.8 µM (active)"},
      {"smiles": "COc1cccc(Cn2c(SCc3ccc(C(=O)N4CCCCC4)cc3)nc3ccncc32)c1", "activity change, negative = cytotoxicity": "13.1% (inactive)"},
      {"smiles": "O=C(CCNC(=O)c1ccc(Br)cc1)NCC(c1ccco1)N1CCCCC1", "note": "(stereo not drawn)", "activity change, negative = cytotoxicity": "0.991% (inactive)"},
      {"smiles": "O=C(CNS(=O)(=O)c1cccs1)N1CCN(c2ccccc2Cl)CC1", "activity change, negative = cytotoxicity": "-4.89% (inactive)"},
      {"smiles": "CCCNC(=O)C1(C)CCN(Cc2csc(-c3ccc(Cl)cc3)n2)C1", "note": "(stereo not drawn)", "activity change, negative = cytotoxicity": "1.9% (inactive)"},
      {"smiles": "Cc1nnc(-c2ccc(Oc3ccc(C)c(C)c3)c([N+](=O)[O-])c2)o1", "Potency": "14.6 µM (active)"},
      {"smiles": "CCCNC(=O)CSc1nc(Cc2ccccc2)nc2ccccc12", "activity change, negative = cytotoxicity": "-19.6% (inactive)"},
      {"smiles": "Clc1ccc2nc(-c3ccccc3)nc(C(Cl)Cl)c2c1", "Potency": "3.66 µM (active)"},
      {"smiles": "COCOCCn1cc(CN2CCS(=O)(=O)N(Cc3ccc(-c4ccccc4)cc3)C(CC(C)C)C2=O)nn1", "note": "(stereo not drawn)", "activity change, negative = cytotoxicity": "-17.5% (inactive)"},
      {"smiles": "COc1cc(C)cc(CN2CCC(Cc3ccccc3)CC2)c1O", "activity change, negative = cytotoxicity": "-10.3% (inactive)"},
      {"smiles": "CC(C)c1ccc(CC(=O)N2CCC2(C)C(=O)NS(=O)(=O)c2ccc(C(C)(C)C)cc2)cc1", "note": "(stereo not drawn)", "activity change, negative = cytotoxicity": "5.43% (inactive)"},
      {"smiles": "CCn1cc(C(=O)N2CCN(C3CCCCC3)CC2)c2cc(OC)c(OC)cc2c1=O", "activity change, negative = cytotoxicity": "17.4% (inactive)"},
      {"smiles": "O=C(NCC(c1cccs1)N1CCOCC1)c1cc(-c2ccccn2)nc2ccccc12", "note": "(stereo not drawn)", "activity change, negative = cytotoxicity": "-21.1% (inactive)"},
      {"smiles": "CC1(C)CC2CC(C)(CN2c2ncnc3ccc(Br)cc23)C1", "note": "(stereo not drawn)", "Potency": "2.59 µM (active)"},
      {"smiles": "Cc1nn(-c2ccccc2)c(C)c1NC(=O)COc1ccc(Cl)cc1Cl", "Potency": "2.31 µM (active)"},
      {"smiles": "COc1cccc(CNC(=O)Cc2csc3nc(-c4ccccc4)cn23)c1", "activity change, negative = cytotoxicity": "2.91% (inactive)"},
      {"smiles": "CSCCC(C(=O)NC(C)(C)C)n1c(-c2ccccc2)nc2ccccc21", "note": "(stereo not drawn)", "activity change, negative = cytotoxicity": "-25.2% (inactive)"},
      {"smiles": "Cc1nn(Cc2ccc(C(=O)N3N=C(C(F)F)CC3(O)C(F)F)cc2)c(C)c1[N+](=O)[O-]", "note": "(stereo not drawn)", "Potency": "8.2 µM (active)"},
      {"smiles": "COCCNS(=O)(=O)c1cc(-c2nn3c(C)nnc3c3ccccc23)ccc1C", "activity change, negative = cytotoxicity": "5.47% (inactive)"},
      {"smiles": "COc1ccc(-c2nc(CN3CCC(C(=O)NCCN(CC(C)C)CC(C)C)CC3)c(C)o2)cc1OC", "activity change, negative = cytotoxicity": "-0.507% (inactive)"},
      {"smiles": "CSc1ncnc2c1ncn2CCCNCc1ccco1", "activity change, negative = cytotoxicity": "-0.21% (inactive)"},
      {"smiles": "COc1ccccc1-c1n[nH]nc1C1=CC(=O)CC(C)(C)C1", "activity change, negative = cytotoxicity": "9.54% (inactive)"},
      {"smiles": "O=C(CS(=O)(=O)c1cccc2nsnc12)N1CCN(c2cccc(Cl)c2)CC1", "activity change, negative = cytotoxicity": "0% (inactive)"},
      {"smiles": "O=C(CN1CCN(S(=O)(=O)c2ccc3ccccc3c2)CC1)NC(=O)NC1CCCCC1", "Potency": "18.4 µM (active)"},
      {"smiles": "CCCC(=O)N1CCN(c2nc3c(OC)ccc(C)c3s2)CC1", "activity change, negative = cytotoxicity": "-4.94% (inactive)"},
      {"smiles": "CC(C)(C)OC(=O)N(Cc1ccco1)S(=O)(=O)c1ccccc1Br", "activity change, negative = cytotoxicity": "-12.2% (inactive)"}
    ]}
  ]
}
